# Data as given in article PMC6925144, “A prospective compound screening contest identified broader inhibitors for Sirtuin 1” (Scientific Reports, 2019).
# In all, about 3,200 compounds were measured (“TSA(with NAD+) / Primary screening (TSA) / delta Tm (K)”: median about -0.04, highest 2% from about 0.37 on). The sample as a whole holds a higher share of the highest values than the screen did.
# Target: NAD-dependent deacetylase Sirtuin 1 (human, UniProt Q96EB6)
# Assay: primary screen, delta tm
# Design: single well (n = 1, as 'the same TSA')
# Conditions: 10 µM
# NAD-dependent deacetylase Sirtuin 1, sequence (Q96EB6 2-747 limits assumed): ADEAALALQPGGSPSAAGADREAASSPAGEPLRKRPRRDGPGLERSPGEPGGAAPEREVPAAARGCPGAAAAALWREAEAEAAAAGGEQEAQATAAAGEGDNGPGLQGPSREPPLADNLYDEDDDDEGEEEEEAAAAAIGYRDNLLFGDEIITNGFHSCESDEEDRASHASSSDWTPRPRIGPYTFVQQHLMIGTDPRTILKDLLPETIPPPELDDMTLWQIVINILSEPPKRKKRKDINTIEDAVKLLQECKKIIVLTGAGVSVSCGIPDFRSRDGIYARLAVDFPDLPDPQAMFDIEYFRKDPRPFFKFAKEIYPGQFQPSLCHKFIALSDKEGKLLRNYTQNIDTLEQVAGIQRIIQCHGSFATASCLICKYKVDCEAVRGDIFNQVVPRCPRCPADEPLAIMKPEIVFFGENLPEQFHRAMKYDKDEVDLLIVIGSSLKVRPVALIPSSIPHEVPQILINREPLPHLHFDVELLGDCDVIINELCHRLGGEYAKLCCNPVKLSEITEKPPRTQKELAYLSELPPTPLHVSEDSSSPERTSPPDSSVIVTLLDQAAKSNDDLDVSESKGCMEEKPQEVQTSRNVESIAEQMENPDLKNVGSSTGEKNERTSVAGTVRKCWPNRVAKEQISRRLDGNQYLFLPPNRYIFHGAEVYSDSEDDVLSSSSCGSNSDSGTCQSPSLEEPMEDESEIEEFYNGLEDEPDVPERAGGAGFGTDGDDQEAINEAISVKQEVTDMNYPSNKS
row,SMILES,TSA(with NAD+) / Primary screening (TSA) / delta Tm (K)
1,O=C(CCCc1nc2ccccc2c(=O)[nH]1)N1CC2CC3CC(C2)CC1C3,-0.01 K
2,NC(=O)C1CCCN(c2ncnc3sc4c(c23)CCCC4)C1 (stereo not drawn),-0.15 K
3,CN(C)Cc1ccc(C(=O)Nc2cccc(C(=O)NC3CC3)c2)cc1,0.01 K
4,O=C(Nc1cccc(S(=O)(=O)N2CCOCC2)c1)C(c1ccccc1)c1ccccc1,0.16 K
5,Cc1cnc(N2CCC(Oc3ccnc(C(N)=O)c3)CC2)s1,-0.16 K
6,O=C1NC(=O)c2ccccc2/C1=C\NNC(=O)C12CC3CC(CC(C3)C1)C2,0.48 K
7,Oc1cccc2c1Cc1c-2nc2ccc(Cl)cc2c1-c1ccccc1Cl,0.52 K
8,Cc1n[nH]c(=O)c(C(=O)NNC(=O)CC23CC4CC(CC(C4)C2)C3)c1C,0.19 K
9,COc1ccc(C(=O)NCCc2ccc(-c3csc(C)n3)s2)cc1,-0.09 K
10,O=C1NC(=S)N/C1=C\c1ccccc1OCc1ccc(C(=O)O)cc1,0.23 K
11,NC1=Nc2nc3ccccc3n2C(c2ccc(-c3ccc(C(=O)O)cc3)o2)N1 (stereo not drawn),1.27 K
12,CCCn1c(NC(=O)c2ccc3c(c2)CCC(=O)N3)nc2ccccc21,0.15 K
13,COc1ccc(C(=O)NC2CCCC2(C)CO)cc1-c1ccccn1 (stereo not drawn),-0.23 K
14,Cc1cc(C=C2C(=O)NC(=S)NC2=O)c(C)n1-c1cccc(C(F)(F)F)c1,-0.73 K
15,Cc1ccc(C(=O)Nc2ccc(N3CCN(Cc4ccccc4)CC3)cc2)cc1NC(=O)c1ccco1,0.12 K
16,O=C1/C(=C/c2cccc(O)c2)Oc2cc(O)ccc21,-0.14 K
17,Cc1ccccc1-c1nnn(Cc2cc(=O)oc3c(C)c(C)ccc23)n1,-0.18 K
18,CCCN1CCN(CCCOc2ccccc2)CC1,-0.12 K
19,Cc1ccc2nc(-c3ccccc3)c(N)n2c1,0.38 K
20,Cc1ccc(N(C)S(=O)(=O)c2cccc(C(=O)Nc3ccc(Br)c(C)c3)c2)cc1,0.73 K
21,Cc1ccc(N(C)S(=O)(=O)c2cccc(C(=O)Nc3ccccc3Cl)c2)cc1,-0.13 K
22,Cc1ccc(NC(=O)COC(=O)c2ccc(-n3nnc4ccccc43)c([N+](=O)[O-])c2)cc1C,0.35 K
23,O=C(O)c1ccc2[nH]c(S)nc2c1,-0.13 K
24,COc1ccc(N(C)S(=O)(=O)c2cccc(C(=O)Nc3cccc(C#N)c3)c2)cc1,0.35 K
25,O=C1CCc2cc(NC(=O)c3cccnc3)ccc2N1,-0.13 K

row,SMILES,TSA(with NAD+) / Primary screening (TSA) / delta Tm (K)
1,COc1cc(OC)c(OC)cc1C=C1C(=O)NC(=S)NC1=O,-0.16 K
2,CCN(CC(=O)Nc1ccc(OC)cc1)CC(=O)Nc1ccc(C(N)=O)cc1,-0.04 K
3,Cc1ccccc1CC(=O)Nc1ccc(N2CCN(Cc3ccccc3)CC2)cc1,0.09 K
4,O=C(O)c1ccc2[nH]c(C(F)(F)F)nc2c1,-0.14 K
5,NC(=O)c1csc(C(=O)NCCc2cc(F)cc3c2OCOC3)c1,-0.03 K
6,C=CCOc1ccc(C2C(C(=O)c3ccc(C)o3)=C(O)C(=O)N2CCCN2CCOCC2)cc1 (stereo not drawn),-0.04 K
7,O=C(Nc1ccc(N2CCN(Cc3ccccc3)CC2)cc1)c1cccc2cccnc12,0.01 K
8,O=C1NC(C(=O)O)=CC(c2ccccc2C(F)(F)F)N1 (stereo not drawn),-0.12 K
9,N#Cc1c2c(c(Cl)n3c1nc1ccccc13)CCCC2,0.03 K
10,N#CC(C(=O)c1ccc(NS(=O)(=O)c2ccccc2)cc1)c1nc(-c2ccccn2)cs1 (stereo not drawn),0.47 K
11,OC(CNc1ncccn1)c1ccc(Cl)cc1 (stereo not drawn),-0.04 K
12,CC1(C)CC(=O)C(=CNNC(=O)CC23CC4CC(CC(C4)C2)C3)C(=O)C1,-0.06 K
13,O=C(CCc1ccccc1)NC1CCN(c2ccc([N+](=O)[O-])c3cccnc23)CC1,-0.21 K
14,NC(=O)c1cc(NC(=O)CC(c2ccccc2)c2ccccc2)cc(C(N)=O)c1,-0.06 K
15,NC(=O)COC(=O)c1ccc(OCC(=O)Nc2cccc(C(F)(F)F)c2)cc1,0.23 K
16,NC(=O)C1CN(c2nc(C3CC3)nc3sc4c(c23)CCCC4)CCO1 (stereo not drawn),-0.19 K
17,O=C1/C(=C/c2cnn(-c3ccccc3)c2)Oc2cc(O)ccc21,0.99 K
18,COC(=O)c1ccc(C2NC(=O)NC3=C2C(=O)N(CC(C)O)C3)cc1 (stereo not drawn),-0.05 K
19,CN(c1ccccc1)S(=O)(=O)c1ccc(C(=O)Nc2cccc(S(=O)(=O)N3CCOCC3)c2)cc1,-0.01 K
20,CC(C)c1ccc(C(NC(=O)c2cccc(C(N)=O)c2)c2cccs2)cc1 (stereo not drawn),-0.05 K
21,NC(=O)NCc1ccc(C(=O)Nc2nc(-c3c[nH]c(C(N)=O)c3)cs2)cc1,0.11 K
22,CN1CCC(Sc2ccc3ccccc3c2)C1=O (stereo not drawn),-0.19 K
23,COc1ccc(N(C)S(=O)(=O)c2cccc(C(=O)Nc3ccc(Br)cc3)c2)cc1,1.36 K
24,O=C1/C(=C/c2ccccc2OC(F)F)Oc2cc(O)ccc21,0.15 K
25,COc1ccccc1NC(=O)COc1ccc(C(=O)OCC(=O)NC23CC4CC(CC(C4)C2)C3)cc1OC,0.13 K

row,SMILES,TSA(with NAD+) / Primary screening (TSA) / delta Tm (K)
1,CC(C)Cn1c(SCC(=O)Nc2sc3c(c2C(N)=O)CCC3)nnc1N1CCOCC1,-0.18 K
2,COc1ccc(N(C)S(=O)(=O)c2cccc(C(=O)Nc3ccc4c(C)cc(=O)oc4c3)c2)cc1,-0.09 K
3,COc1ccc(N(C)S(=O)(=O)c2cccc(C(=O)Nc3ccc(C)cc3)c2)cc1,0.11 K
4,CC1COCCN1c1ncnc2ccsc12 (stereo not drawn),0.03 K
5,O=C(CSc1nnc(NCC2CCCO2)s1)Nc1nc(-c2cc(F)ccc2F)cs1 (stereo not drawn),0.01 K
6,O=C1/C(=C/NNC(=O)C23CC4CC(CC(C4)C2)C3)c2ccccc2C(=O)N1Cc1ccccc1,0.56 K
7,NC(=O)c1oc2ccccc2c1NC(=O)Cc1ccc(Cl)c(Cl)c1,0.12 K
8,NC1=C(c2nc3ccccc3[nH]2)C(=O)CN1c1ccc(CC(=O)O)cc1,-0.03 K
9,O=C1NC(=S)NC(=O)C1=Cc1cn(-c2ccccc2)nc1-c1cc2ccccc2o1,0.56 K
10,COc1ccc(N(C)S(=O)(=O)c2cccc(C(=O)Nc3ccc(Cl)cc3)c2)cc1,0.86 K
11,COc1ccc(N(C)S(=O)(=O)c2cccc(C(=O)Nc3cccc(Br)c3)c2)cc1,0.32 K
12,CC1CCc2sc(C(=O)Nc3ccccc3Cc3ccccc3)cc2C1 (stereo not drawn),-0.13 K
13,CCCCOc1cc(C2NC(N)=Nc3nc4ccccc4n32)ccc1OC (stereo not drawn),-0.22 K
14,CCOC(=O)C1=C(COC(=O)c2sc(-c3ccco3)nc2-c2ccccc2)NC(=O)NC1,0.06 K
15,Nc1nc(-c2c(-c3ccccc3)[nH]c3ccccc23)cs1,0.16 K
16,Cc1ccc(N(C)S(=O)(=O)c2cccc(C(=O)Nc3cccc(C(=O)NC4CC4)c3)c2)cc1,-0.03 K
17,COc1ccc(-c2csc3nc(C)nc(N4CCN(C5CCS(=O)(=O)C5)CC4)c23)cc1OC (stereo not drawn),-0.09 K
18,NCCC[C@@H](N)C(=O)O,-0.08 K
19,Cc1cccc(-c2nc3ccccc3n3c(C)nnc23)c1,-0.13 K
20,O=C(CCC(=O)c1ccccc1)Nc1ccccc1Cc1ccccc1,-0.11 K
21,CC(=O)Nc1ccc(NCc2nnc3n(C)c(=O)c4ccccc4n23)cc1,-0.12 K
22,Cc1ccccc1CNC(=O)CSc1nc2ccsc2c(=O)n1C,-0.22 K
23,Cc1ccc(OCCN)cc1,0.15 K
24,Cc1cccc(C(=O)OCc2ccc(C(=O)Nc3ccccc3)cc2)c1,-0.03 K
25,O=C(NCC1CCCO1)Nc1ccc(NC(=O)c2ccccn2)cc1 (stereo not drawn),0.06 K

row,SMILES,TSA(with NAD+) / Primary screening (TSA) / delta Tm (K)
1,CC1CCC(C(N)=O)CN1c1ncnc2ccsc12 (stereo not drawn),0.05 K
2,COc1ccc(NC(=O)c2ccc(NC(=O)COC(=O)C34CC5CC(CC(Br)(C5)C3)C4)cc2)cc1,0.73 K
3,Cc1ccc(N(C)S(=O)(=O)c2cccc(C(=O)Nc3nc4ccccc4[nH]3)c2)cc1,-0.06 K
4,O=C(CCc1c[nH]c2ccccc12)NCCc1ccco1,-0.11 K
5,O=C(CN1CCCCCC1=O)N1CCN(c2cnccn2)CC1,-0.04 K
6,Cc1nc(N2CCN(c3ncccc3C(N)=O)CC2)c2c3c(sc2n1)CCC3,0.02 K
7,COc1ccc(CC(=O)NCCNC(=O)c2ccc(C)c(F)c2)cc1,-0.13 K
8,COc1ccc(N(C)S(=O)(=O)c2cccc(C(=O)Nc3ccc4ccccc4c3)c2)cc1,0.65 K
9,O=S(=O)(c1ccc(C(F)(F)F)cc1)N1CCNCC1,0.03 K
10,O=C(Nc1ccc2c3c(cccc13)CC2)N1CCC(n2cncn2)CC1,-0.08 K
11,COc1ccc(C(=O)OC(C)C(=O)Nc2ccc(C(N)=O)cc2)c(OC)c1 (stereo not drawn),-0.01 K
12,c1ccc(-c2[nH]c3ccccc3c2-c2ccccc2)cc1,0.39 K
13,O=C(NN/C=C1/C(=O)N(c2cccc(C(F)(F)F)c2)C(=O)c2ccccc21)c1cccc(S(=O)(=O)Nc2ccccc2Cl)c1,0.99 K
14,COC(=O)/C=C1/NC(=O)CS1,-0.13 K
15,CC(NS(=O)(=O)c1cccc(C(=O)OCC(=O)Nc2sccc2C#N)c1)C12CC3CC(CC(C3)C1)C2 (stereo not drawn),0.37 K
16,COc1cc(C(C)=O)ccc1COc1ccc(C(=O)OC(C)C(=O)NC23CC4CC(CC(C4)C2)C3)cc1OC (stereo not drawn),0.09 K
17,COc1ccc(N(C)S(=O)(=O)c2cccc(C(=O)Nc3cccc4ccccc34)c2)cc1,-0.09 K
18,CC(=O)c1ccc(NC(=O)C(C)OC(=O)c2cccc(S(=O)(=O)NC(C)C34CC5CC(CC(C5)C3)C4)c2)cc1 (stereo not drawn),0.19 K
19,COC1CCCC1NC(=O)Cc1sc(S)nc1C (stereo not drawn),-0.26 K
20,COc1ccc(-c2cc(NC(=O)CCNC(=O)c3ccc(Cl)cc3)ccc2OC(F)F)cc1,0.45 K
21,COc1ccnc(N2CCN(C(=O)c3ccc(C(N)=O)s3)CC2)n1,-0.13 K
22,Cc1cc(C=C2C(=O)NC(=S)NC2=O)c(C)n1-c1ccc(F)cc1,-0.48 K
23,c1ccc(-c2[nH]c3c(ccc4ccccc43)c2-c2ccccc2)cc1,0.29 K
24,CSc1cccc(NC(=O)c2cccc(S(=O)(=O)N(C)c3ccc(C)cc3)c2)c1,0.19 K
